This is an account of results in PubChem BioAssay (EPA / NIEHS).

Conditions in all cases: mRNA level, 48 h; actives raise or lower the signal
Read-out in one test: CYP2C8 (gene 1558)
The test can be described thus: LTEA_HepaRG_CYP2C8: Life Technologies and Expression Analysis (LTEA) Assay for CYP2C8 using HepaRG (AID 2283483). In short, it runs like this:
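CYP2C8 expression measured by TaqMan qRT-PCR and normalized to three housekeeping genes. HepaRG cultures were treated for 48 h with an eight-point half-log series topping at 100 uM, vehicle 0.5% DMSO, duplicates; fitted both directions against DMSO.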

Read-out in another test: CYP2C9 (gene 1559)
The test is described as follows: LTEA_HepaRG_CYP2C9: Life Technologies and Expression Analysis (LTEA) Assay for CYP2C9 using HepaRG (AID 2283484). In short, it runs like this:
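CYP2C9 transcript level, quantified by TaqMan qRT-PCR against three housekeeping genes, was fitted bidirectionally relative to 0.5% DMSO. HepaRG cultures were treated 48 h, in duplicate, at eight half-log concentrations topping at 100 uM.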

Read-out in a further test: CYP2E1 (gene 1571)
The test can be described thus: LTEA_HepaRG_CYP2E1: Life Technologies and Expression Analysis (LTEA) Assay for CYP2E1 using HepaRG (AID 2283485). In short, it runs like this:
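Readout is qRT-PCR of CYP2E1 mRNA, normalized to three housekeeping genes and fitted bidirectionally against 0.5% DMSO. HepaRG cells were dosed 48 h at eight concentrations, highest 100 uM with half-log dilutions.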

Read-out in the next test: CYP4A11 (gene 1579)
The test is described as follows: LTEA_HepaRG_CYP4A11: Life Technologies and Expression Analysis (LTEA) Assay for CYP4A11 using HepaRG (AID 2283486). In short, it runs like this:
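CYP4A11 transcript levels were quantified by TaqMan qRT-PCR after HepaRG human liver cells were treated for 48 hours with test chemicals (top 100 uM, half-log dilutions, 0.5% DMSO). Gain or loss of signal was fitted relative to DMSO.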

Read-out in test [1]: Cytochrome P450 3A4 (Homo sapiens) (UniProt P08684)
The test can be described thus: LTEA_HepaRG_CYP3A4: Life Technologies and Expression Analysis (LTEA) Assay for CYP3A4 using HepaRG (AID 2283487). In short, it runs like this:
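In a human hepatic line (HepaRG), duplicate wells were treated 48 h with up to 100 uM chemical in half-log dilutions. Endpoint: CYP3A4 mRNA induction or loss relative to 0.5% DMSO vehicle, by qRT-PCR.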

Read-out in test [2]: DNA damage-inducible transcript 3 (DDIT3), DDIT3 (gene 1649)
The test is described as follows: LTEA_HepaRG_DDIT3: Life Technologies and Expression Analysis (LTEA) Assay for DNA damage-inducible transcript 3 (DDIT3) using HepaRG (AID 2283488). In short, it runs like this: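 Cells are human HepaRG liver cells treated for 48 h with eight half-log concentrations up to 100 uM in 0.5% DMSO. Transcript levels come from qRT-PCR normalized to three housekeeping genes, with activity fitted in both directions relative to vehicle.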

Read-out in test [3]: Pro-epidermal growth factor (Homo sapiens) (UniProt P01133)
The test can be described thus: LTEA_HepaRG_EGF: Life Technologies and Expression Analysis (LTEA) Assay for Epidermal growth factor (EGF) using HepaRG (AID 2283489). In short, it runs like this: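 qRT-PCR readout of EGF transcript after 48 h chemical exposure of HepaRG cells; eight concentrations from 100 uM down in half-log steps, duplicate wells, 0.5% DMSO vehicle. Bidirectional curve fitting against DMSO baseline.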

Read-out in test [4]: Early growth response protein 1 (EGR1) transcription factor, EGR1 (gene 1958)
The test can be described thus: LTEA_HepaRG_EGR1: Life Technologies and Expression Analysis (LTEA) Assay for Early growth response protein 1 (EGR1) transcription factor using HepaRG (AID 2283490). In short, it runs like this:
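EGR1 transcript levels quantified by qRT-PCR (Fluidigm arrays) against three housekeeping genes after 48 h chemical exposure of HepaRG cells. Eight-point half-log series topping at 100 uM, 0.5% DMSO vehicle, analyzed for gain or loss.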

Read-out in test [5]: Ezrin (EZR), EZR (gene 7430)
The test is described as follows: LTEA_HepaRG_EZR: Life Technologies and Expression Analysis (LTEA) Assay for Ezrin (EZR) using HepaRG (AID 2283491). In short, it runs like this:
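Gain or loss of EZR mRNA is scored relative to 0.5% DMSO in human HepaRG cultures treated 48 h with test chemicals in duplicate, eight half-log concentrations from 100 uM.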

Read-out in test [6]: Cytochrome P450 3A7 (Homo sapiens) (UniProt P24462)
The test is described as follows: LTEA_HepaRG_CYP3A7: Life Technologies and Expression Analysis (LTEA) Assay for CYP3A7 using HepaRG (AID 2283492). In short, it runs like this:
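CYP3A7 transcript levels were read by TaqMan qRT-PCR on Fluidigm arrays after 48 h chemical exposure of human HepaRG cells, with housekeeping-gene normalisation. Eight half-log concentrations up to 100 uM in 0.5% DMSO were tested in duplicate.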

Read-out in test [7]: Fatty Acid-Binding Protein 1 (FABP1), FABP1 (gene 2168)
The test is described as follows: LTEA_HepaRG_FABP1: Life Technologies and Expression Analysis (LTEA) Assay for Fatty Acid-Binding Protein 1 (FABP1) using HepaRG (AID 2283494). The essentials:
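FABP1 expression by TaqMan qRT-PCR, normalised to three housekeeping genes, in HepaRG cells after 48 h chemical treatment. Eight-point half-log series topping at 100 uM in 0.5% DMSO, duplicates; gain or loss fitted relative to vehicle.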

Read-out in test [8]: Cytochrome P450 4A22 (Homo sapiens) (UniProt Q5TCH4)
The test can be described thus: LTEA_HepaRG_CYP4A22: Life Technologies and Expression Analysis (LTEA) Assay for Cytochrome P450 4A22 (CYP4A22) using HepaRG (AID 2283495). In short, it runs like this:
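HepaRG, 48 h post-plating -> serum-free induction medium; dosed 48 h, duplicate, 8 conc. (100 uM top, half-log), 0.5% DMSO. Readout: CYP4A22 mRNA by qRT-PCR, ACTB/GAPDH/POLR2A normalization; gain/loss fit relative to DMSO.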

Read-out in test [9]: Cytochrome P450 7A1 (Homo sapiens) (UniProt P22680)
The test can be described thus: LTEA_HepaRG_CYP7A1: Life Technologies and Expression Analysis (LTEA) Assay for Cytochrome P450 7A1 (CYP7A1) using HepaRG (AID 2283496). In short, it runs like this: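 HepaRG, 48 h exposure, 8-pt half-log series from 100 uM, 0.5% DMSO vehicle, duplicates. Readout: TaqMan qRT-PCR mRNA vs three housekeeping genes; bidirectional curve fit against DMSO baseline.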

Read-out in test [10]: Glutathione S-Transferase (GSTA2), GSTA2 (gene 2939)
The test can be described thus: LTEA_HepaRG_GSTA2: Life Technologies and Expression Analysis (LTEA) Assay for Glutathione S-Transferase (GSTA2) using HepaRG (AID 2283497). In short, it runs like this: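 GSTA2 transcript levels came from Fluidigm TaqMan qRT-PCR normalized to three housekeeping genes, fitted in both directions against DMSO. HepaRG cultures received chemicals for 48 h in serum-free induction medium (0.5% DMSO), 8 half-log concentrations up to 100 uM, duplicate.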

Read-out in test [11]: Glutamate-cysteine ligase catalytic (GCLC), GCLC (gene 2729)
The test can be described thus: LTEA_HepaRG_GCLC: Life Technologies and Expression Analysis (LTEA) Assay for Glutamate-cysteine ligase catalytic (GCLC) using HepaRG (AID 2283498). The essentials:
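Expression by TaqMan qRT-PCR, normalized to three housekeeping genes (ACTB, GAPDH, POLR2A), with up- or down-regulation fitted against DMSO. HepaRG cells dosed in duplicate for 48 h with 8 half-log concentrations up to 100 uM, vehicle 0.5% DMSO.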

Read-out in test [12]: Glutamate-cysteine ligase regulatory (GCLM), GCLM (gene 2730)
The test is described as follows: LTEA_HepaRG_GCLM: Life Technologies and Expression Analysis (LTEA) Assay for Glutamate-cysteine ligase regulatory (GCLM) using HepaRG (AID 2283500). The essentials: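 Endpoint is GCLM transcript level by qRT-PCR, normalized to three housekeeping genes, after 48 h chemical exposure of human HepaRG cells (0.5% DMSO vehicle, top 100 uM, half-log dilutions). Fitting was bidirectional relative to DMSO.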

Read-out in test [13]: Heat shock 70 kDa protein 1 (HSPA1A), gene 3303
The test can be described thus: LTEA_HepaRG_HSPA1A: Life Technologies and Expression Analysis (LTEA) Assay for Heat shock 70 kDa protein 1 (HSPA1A) using HepaRG (AID 2283502). In short, it runs like this: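 Cells were plated and cultured for 48 h, then switched to serum-free induction medium. Chemicals were added at eight half-log concentrations up to 100 uM for 48 h. RNA was then isolated and HSPA1A measured by qRT-PCR with bidirectional curve fitting against DMSO.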

Read-out in a further test: CYP3A5 (gene 1577)
The test can be described thus: LTEA_HepaRG_CYP3A5: Life Technologies and Expression Analysis (LTEA) Assay for CYP3A5 using HepaRG (AID 2283493). In short, it runs like this: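 Human HepaRG hepatic cells receive 48 h chemical treatment at eight concentrations (half-log steps from 100 uM) in 0.5% DMSO. Expression of CYP3A5 is quantified by Fluidigm qRT-PCR and normalized to three reference genes.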

Read-out in test [14]: growth arrest and DNA damage 45 (GADD45G), GADD45G (gene 10912)
The test can be described thus: LTEA_HepaRG_GADD45G: Life Technologies and Expression Analysis (LTEA) Assay for growth arrest and DNA damage 45 (GADD45G) using HepaRG (AID 2283499). In short, it runs like this: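 HepaRG, 48 h exposure, top 100 uM, half-log 8-point series, 0.5% DMSO vehicle, duplicates. Readout: GADD45G transcript by qRT-PCR (Fluidigm array), housekeeping-normalised (ACTB/GAPDH/POLR2A). Bidirectional curve fit vs DMSO baseline.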

Where “and” joins values, the source holds several entries; their conditions need not be identical. Equal entries are not always repeated. A structure can be active in one record and inactive in another. Calls of active or inactive are those of the source. How the source made its calls: active means hit-call score of the fitted dose curve at least 0.9, where 1 is the maximum; inactive means score below 0.9.

Chain of Cytochrome P450 3A7 (Homo sapiens) (P24462 whole entry, looked up): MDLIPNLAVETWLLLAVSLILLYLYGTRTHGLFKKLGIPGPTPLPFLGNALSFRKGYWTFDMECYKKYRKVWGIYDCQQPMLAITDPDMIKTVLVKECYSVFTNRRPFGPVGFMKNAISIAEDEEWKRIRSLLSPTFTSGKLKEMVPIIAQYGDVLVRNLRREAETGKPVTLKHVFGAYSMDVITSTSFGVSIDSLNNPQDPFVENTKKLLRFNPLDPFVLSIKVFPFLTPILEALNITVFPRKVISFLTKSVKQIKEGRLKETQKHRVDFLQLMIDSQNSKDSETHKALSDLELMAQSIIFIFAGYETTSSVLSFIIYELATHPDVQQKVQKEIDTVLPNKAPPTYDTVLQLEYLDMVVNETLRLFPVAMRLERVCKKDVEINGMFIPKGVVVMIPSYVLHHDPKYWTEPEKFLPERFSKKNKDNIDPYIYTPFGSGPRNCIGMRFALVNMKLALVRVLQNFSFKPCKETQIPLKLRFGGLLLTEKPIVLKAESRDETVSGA
Chain of Cytochrome P450 3A4 (Homo sapiens) (P08684 whole entry, looked up): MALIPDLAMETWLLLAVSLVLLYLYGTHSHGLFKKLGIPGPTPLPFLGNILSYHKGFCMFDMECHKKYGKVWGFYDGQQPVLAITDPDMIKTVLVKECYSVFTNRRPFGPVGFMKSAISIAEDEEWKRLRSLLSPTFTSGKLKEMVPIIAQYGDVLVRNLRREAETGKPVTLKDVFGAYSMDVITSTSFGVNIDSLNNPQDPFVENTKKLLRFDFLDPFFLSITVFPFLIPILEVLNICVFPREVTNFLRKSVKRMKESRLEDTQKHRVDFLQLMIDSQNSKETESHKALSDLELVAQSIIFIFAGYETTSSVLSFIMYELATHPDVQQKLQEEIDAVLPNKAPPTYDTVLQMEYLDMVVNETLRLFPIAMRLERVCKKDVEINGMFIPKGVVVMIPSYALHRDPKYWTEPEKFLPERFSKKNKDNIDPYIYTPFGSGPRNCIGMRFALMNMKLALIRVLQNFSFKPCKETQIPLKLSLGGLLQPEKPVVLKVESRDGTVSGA

In the case of `Oc1ccc(Cl)cc1Cc1ccccc1`, the call (in the test with CYP2C8 (gene 1558); with CYP2C9 (gene 1559); with CYP2E1 (gene 1571); with CYP4A11 (gene 1579); in test [1]; in [2]) was inactive. In addition, the molecule was called inactive in test [3], in test [4], in [5], in [6], in [7] and in test [8]. For the same molecule, the molecule was classed as inactive in [9], in test [10], in test [11], in [12] and in test [13]. The AC50 in the test with CYP2C9 (gene 1559) was 79.2 µM (active); with CYP2E1 (gene 1571) it was 50.5 µM (active); with CYP4A11 (gene 1579), 81.7 µM (active) and 81.2 µM (active); in test [4], 50.5 µM (active); in test [7] it was 50.5 µM (active); in test [8], 91.8 µM (active). Besides, the AC50 in [9] is 76.1 µM (active); in test [10] it was 80.5 µM (active) and 92.2 µM (active).

On to `CCC(C)(C)C(=O)OC1=C(c2ccc(Cl)cc2Cl)C(=O)OC12CCCCC2`, for which the molecule was called inactive (with CYP2C8 (gene 1558); with CYP2C9 (gene 1559); in the test with CYP4A11 (gene 1579); in [2]; in test [3]; in test [4]). Besides, the result (in test [5]; with CYP3A5 (gene 1577); in [7]; in [8]; in test [9]; in test [10]) was inactive. Moreover, the molecule was classed as inactive in [11], in test [14] and in [13]. Also, the AC50 with CYP2E1 (gene 1571) is 23.1 µM (active); in test [1], 25 µM (active); in test [6] it was 25.5 µM (active).

As a reminder, the AC50 is the midpoint of the concentration-response curve, whichever way the signal moves.
